Sampled rows, rich in hits. Any-hit rate of the full collection: about 21%.
IL1B secr inh: qHTS for Inhibitors of Inflammasome Signaling: IL-1-beta AlphaLISA Primary Screen; THP-1 LPS/ATP IL-1B secretion, AlphaLISA, 16 h; stronger effect = lower value; activity change, % at 57.5 µM; actives 4.7% (n = 360,000); AID 743279, 2014; in the data active = activity change below about -50%; inconclusive = mostly about -30% to -49%
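THP-1 cells pretreated 1 hr with compounds (up to 57.5 uM final), then stimulated with LPS (250 ng/mL final) plus ATP (1.25 mM final); secreted IL-1B measured by AlphaLISA after 16 hr, decreased signal indicating inhibition.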
ELG1 repair inh: qHTS screen for small molecules that inhibit ELG1-dependent DNA repair in human embryonic kidney (HEK293T) cells expressing luciferase-tagged ELG1; HEK293T ELG1-luciferase reporter, luminescence, 16 h; DNA damage induced by 5-fluorouridine; Potency, µM (series often up to 46.1 µM), usual class: inhibitors; actives 2.3% (n = 330,000); also: nearly all actives have a fitted effect of over 55% in size
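Reporter activity after DNA damage by 5-fluorouridine is monitored. Compound-treated cells incubate 16 hr at 37 °C, then ONE-Glo is added for 30 min before luminescence reading.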
DT40 TDP1 CPT: qHTS for Inhibitors of human tyrosyl-DNA phosphodiesterase 1 (TDP1): qHTS in cells in presence of CPT. actives 12% (n = 420,000). chicken DT40 Tdp1-/-;hTDP1 cells + 20 nM CPT, ATP luminescence, 48 h. Potency, µM (doses to about 46.2 µM), hits mostly inhibitors. AID 686979, 2013; also: nearly all actives have a fitted effect of over 55% in size
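Chicken DT40 Tdp1-/- cells stably complemented with human TDP1 were seeded at 400 cells/well in medium containing 20 nM camptothecin, exposed to pin-transferred compounds, and grown at 37 °C for at least 48 hr. Viability was read as ATP luminescence.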
RORg inh: qHTS for inhibitors of ROR gamma transcriptional activity; Drosophila S2 Gal4-RORgamma UAS-luciferase reporter, 20 h; Potency, µM (highest dose often 53.6 µM), actives largely listed as inhibitors; actives 5.4% (n = 310,000); AID 2551, 2010; also: nearly all actives have a fitted effect of over 60% in size
Target sequence (P51450 whole entry, looked up, the tested form may be a part): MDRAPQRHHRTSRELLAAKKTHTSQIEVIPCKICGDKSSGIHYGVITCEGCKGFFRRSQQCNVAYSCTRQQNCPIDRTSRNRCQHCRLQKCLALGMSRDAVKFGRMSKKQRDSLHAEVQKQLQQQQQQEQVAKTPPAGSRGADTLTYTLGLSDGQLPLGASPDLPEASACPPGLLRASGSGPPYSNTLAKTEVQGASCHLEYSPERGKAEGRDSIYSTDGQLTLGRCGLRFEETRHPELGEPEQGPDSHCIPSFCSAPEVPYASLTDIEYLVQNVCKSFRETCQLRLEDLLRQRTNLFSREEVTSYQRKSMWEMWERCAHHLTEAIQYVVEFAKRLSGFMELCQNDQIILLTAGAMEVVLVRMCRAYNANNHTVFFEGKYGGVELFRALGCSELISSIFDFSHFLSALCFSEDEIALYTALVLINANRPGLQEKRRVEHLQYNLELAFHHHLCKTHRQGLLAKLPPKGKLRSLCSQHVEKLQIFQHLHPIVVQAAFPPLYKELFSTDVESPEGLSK
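Stable Schneider cell line, Gal4 DNA-binding domain fused to ROR gamma, UAS-luciferase. Cmpd 1 hr RT → CuSO4 700 uM final → 20 hr RT → luciferase reagent 10 min → luminescence.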
VP16 counter: VP16 counterscreen qHTS for inhibitors of ROR gamma transcriptional activity; actives 3.5% (n = 310,000); Drosophila S2 Gal4-VP16 UAS-luciferase, luminescence, 20 h; Potency, µM (series often up to 53.6 µM), hits mostly inhibitors;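 also: Gal4-VP16 expression switched on by copper sulfate through the metallothionein promoter; nearly all actives have a fitted effect of over 50% in size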
DT40 TDP1 no CPT: qHTS for Inhibitors of human tyrosyl-DNA phosphodiesterase 1 (TDP1): qHTS in cells in absence of CPT; AID 686978, 2013; Potency, µM (series often up to 46.2 µM), most hits filed as inhibitors; actives 15% (n = 420,000); DT40 Tdp1-/- hTDP1 cells, no CPT, ATP luminescence, 48 h; also: nearly all actives have a fitted effect of over 55% in size
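Stably hTDP1-transfected Tdp1-null chicken DT40 cells were treated with library compounds minus camptothecin and grown for at least 48 hr at 37 °C, after which cellular ATP was quantified by luminescence.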
Numbers stand for hits; . = inactive; ? = inconclusive; / = not tested or not shown; [ ] = dose if it differs, or a comment. Unless noted, calls follow the shape of the dose curve; as a rule, active = well fitted curve in the direction sought with a large enough effect; inconclusive = small, poorly fitted or top-dose-only effect, or another doubt; inactive = no such curve, though single readings can be large; an effect the other way counts as inactive or inconclusive.

SMILES	IL1B secr inh	ELG1 repair inh	DT40 TDP1 CPT	RORg inh	VP16 counter	DT40 TDP1 no CPT
CC#CCOC(=O)c1c(C)nc2sc3c(c2c1N)CCC(O)C3 (stereo unspecified)	.	.	?	/	/	9.2µM
O=C(CCC(=O)c1cccs1)Nc1ncccc1O	.	.	.	/	/	.
Cc1nc(C(=O)N2CCCC(N3CCN(c4ccccc4C)CC3)C2)cs1 (stereo unspecified)	.	.	15µM	.	.	?
CCS(=O)(=O)N1CCN=C1SCc1ccc(F)cc1	.	.	.	.	.	.
COc1cccc(Nc2nc3ccccc3nc2NS(=O)(=O)c2cccs2)c1	?	.	9.2µM	?	?	10.3µM
CCn1c(SCC(=O)N2CCCCCC2)nc2c([nH]c3ccccc32)c1=O	.	.	.	.	.	.
COc1ccc(CCNC(=O)c2cc3cc(Cl)ccc3nc2N)cc1OC	.	/	13µM	/	/	8.2µM
COc1cccc(CNc2ccc(S(N)(=O)=O)cc2)c1OC	.	.	.	.	.	.
Cc1ccc(CNc2ccc3c(c2)OCO3)cc1	-93	/	?	.	.	21µM
CCOC(=O)c1c(NC(=O)COC(=O)c2ccc(C)s2)sc2c1CC(C)(C)NC2(C)C	-59	.	?	/	/	18µM
Cc1cccc(CN(Nc2ccccc2)c2ccccc2)n1	.	/	.	/	/	?
Cc1cc(OCC(=O)NC(C)(C)C)ccc1Cl	.	?	.	.	.	.
Cc1ccccc1NC(=O)CCN1CCN(C)CC1	.	.	.	10µM	.	.
O=C1[C@H]2[C@H]3[C@H](O)[C@H](O)C/C(=N/OC[C@@H](O)COCc4ccco4)[C@H]3CC[C@@H]2C(=O)N1C[C@@H]1CCCO1	/	/	/	.[10 µM]	.[10 µM]	/
COc1ccc(NC(=O)N(C)C[C@@H]2Oc3ccc(NC(=O)NC(C)C)cc3CC(=O)N([C@H](C)CO)C[C@@H]2C)cc1	.	?	.	/	/	.
COc1ccc(NC(=O)CC2C(=O)N(c3ccc(F)cc3)C(=S)N2NC(=O)c2ccc(Cl)cc2)cc1 (stereo unspecified)	.	.	.	11µM	20µM	.
Cn1c(CC(=O)NNC(=O)c2ccccc2[N+](=O)[O-])nc2ccccc21	.	.	.	/	/	.
OC(c1ccccc1)(c1nc(-c2ccc(F)c(Cl)c2)cs1)C(F)(F)F (stereo unspecified)	.	/	?	/	/	16.4µM
CCOC(=O)N1CCc2c(sc(NCc3ccc(N(C)C)cc3)c2C(=O)Nc2ccc(OC)cc2)C1	/	/	21µM	/	/	?
CCc1ccc(CNc2ncc(-c3cccc(OC)c3)n2C)cc1	/	/	4.1µM	/	/	4.1µM
CCOC(=O)Cc1nnc2c(Nc3ccccc3F)nc3nonc3n12	.	?	23µM	.	.	23µM
O=C1COc2ccc(C(=O)COC(=O)c3ccc(F)cc3Cl)cc2N1	.	.	.	/	/	.
CCCn1c(C(C)NC(=O)c2ccccc2)n[nH]c1=S (stereo unspecified)	.	.	.	.	.	.
COc1ccc(OC)c(CCNC(=O)CC2(CC3=NS(=O)(=O)c4ccccc4N3)CCCC2)c1	.	?	12µM	.	.	?
COc1ccc(OC)c(NC(=O)c2cc(-c3cc(C)c(C)cc3O)n[nH]2)c1	.	?	.	.	.	?
SMILES	IL1B secr inh	ELG1 repair inh	DT40 TDP1 CPT	RORg inh	VP16 counter	DT40 TDP1 no CPT
CCc1ccc(-n2nc(C)c3c(C(=O)Nc4ccc(Cl)cc4)cc(C)nc32)cc1	/	/	?	/	/	13µM
Cc1ccc(C)c(NC(=O)CSc2ncnc3nc[nH]c23)c1	.	.	.	?	.	.
CCCOc1ccc(-c2cn3ccccc3n2)cc1	.	?	?	4.5µM	?	?
Cc1ccc(NC(=O)CNc2cccc(S(=O)(=O)N3CCCC3)c2)cc1F	-66.5	?	.	/	/	?
Cc1cccc(N2CCN(CCNC(=O)Nc3ccc(Cl)cc3)CC2)c1C	/	/	13µM	/	/	13µM
C[C@H](N)C(=O)N[C@@H](C)P(=O)(O)O	/	/	.	.	.	.
COCCNC(=O)C12CC3CC(CC(Cl)(C3)C1)C2	.	.	.	.	.	.
CC/C=C\C/C=C\C/C=C\C/C=C\C/C=C\C/C=C\CCC(=O)NCCO	/	/	/	.	.	/
COc1ccccc1Nc1nn2c(=O)c3ccc(C(=O)NCCc4ccccc4)cc3nc2s1	/	/	2.3µM	/	/	2.9µM
COc1ccc(OC)c(-c2cc(C(=O)Nc3ccccc3C(N)=O)c3ccccc3n2)c1	.	/	20.6µM	/	/	8.2µM
CCNC(=O)N(C)c1c(CC)nc2ccc(C(=O)N3CCN(S(=O)(=O)CC)CC3)cn12	.	/	.	/	/	.
CCOc1ccccc1NC(=O)COC(=O)C1CCC(=O)N1 (stereo unspecified)	.	.	.	/	/	.
COc1cc(Cl)c(C)cc1NC(=O)COC(=O)CCc1nc2ccccc2c(=O)[nH]1	.	.	.	/	/	.
CN(C(=S)Nc1ccc(SC(F)F)cc1)c1ccc(O)cc1	-54	.	?	.	?	?
O=C(c1ccc(Cl)cc1)N1CCOc2ccccc21	.	.	?	.	?	?
CC(C)N(Cc1ccccc1)C(=O)COC(=O)c1cc[n+]([O-])cc1	.	.	.	/	/	.

Source: PubChem BioAssay
